Compounds with a hit are over-represented: about 2.8% of the library has one in this group of screens.
Pol beta inh – qHTS Assay for Inhibitors of DNA Polymerase Beta. P06746. Pol beta primer extension/strand displacement, fluorescence kinetic. Potency, µM (highest dose often 114 µM), hits mostly inhibitors. 340,000 compounds, 1.3% hits
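Kinetic readout of DNA synthesis with strand displacement by Pol beta. Compound and 10 nM enzyme sit 15 min at room temperature; 50 nM substrate starts the reaction, read immediately and at 10 min.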
Pol eta inh-1 – qHTS for Inhibitors of Polymerase Eta; DNA polymerase eta (Homo sapiens), Q9Y253; recombinant Pol eta, fluorescent DNA replication assay; Potency, µM (series often up to 114 µM), actives largely listed as inhibitors; 390,000 compounds, 1.2% hits; AID 588591, 2011
Target sequence (Q9Y253 whole entry, looked up): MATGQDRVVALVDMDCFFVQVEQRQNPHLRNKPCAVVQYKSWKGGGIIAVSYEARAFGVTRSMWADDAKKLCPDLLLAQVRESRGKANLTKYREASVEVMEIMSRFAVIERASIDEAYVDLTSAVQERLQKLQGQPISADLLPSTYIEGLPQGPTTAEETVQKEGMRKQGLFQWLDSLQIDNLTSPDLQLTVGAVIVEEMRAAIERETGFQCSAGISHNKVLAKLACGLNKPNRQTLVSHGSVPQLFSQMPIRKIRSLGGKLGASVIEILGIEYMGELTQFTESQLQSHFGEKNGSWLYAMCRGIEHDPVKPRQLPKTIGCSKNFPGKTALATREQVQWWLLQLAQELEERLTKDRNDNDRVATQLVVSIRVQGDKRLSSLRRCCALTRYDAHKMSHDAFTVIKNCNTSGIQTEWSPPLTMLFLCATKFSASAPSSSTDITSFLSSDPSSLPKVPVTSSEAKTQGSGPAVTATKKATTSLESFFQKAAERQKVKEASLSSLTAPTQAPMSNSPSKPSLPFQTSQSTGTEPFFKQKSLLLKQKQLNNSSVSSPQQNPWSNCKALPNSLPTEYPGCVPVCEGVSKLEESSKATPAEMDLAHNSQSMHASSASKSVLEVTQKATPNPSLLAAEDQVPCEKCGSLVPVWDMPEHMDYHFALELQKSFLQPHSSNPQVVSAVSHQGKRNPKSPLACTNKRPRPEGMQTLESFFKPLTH
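Fluorescent replication assay: 50 nM final substrate added after a 15 min room-temperature compound preincubation with 10 nM enzyme. Signal taken at 0 min and again at 10 min.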
Pol iota inh – qHTS for Inhibitors of Polymerase Iota | DNA polymerase iota (Homo sapiens), Q9UNA4 | Pol iota fluorescent replication assay, 10 min | Potency, µM (top dose mostly 115 µM), hits mostly inhibitors | 390,000 compounds, 1% hits
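Fluorescent replication assay read twice, at 0 min and 10 min after adding 50 nM (final) substrate. Enzyme (10 nM) and compounds were first incubated 15 min at room temperature; enzyme-free buffer wells were negative controls.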
PI5P4Ka inh – qHTS for Inhibitors of phosphatidylinositol 5-phosphate 4-kinase (PI5P4K). max response, %. 330,000 compounds, 1.2% hits. Phosphatidylinositol 5-phosphate 4-kinase type-2 alpha (Homo sapiens), P48426. PI5P4Kalpha enzyme, ADP-Glo luminescence, 60 min; hits give low values; active = max response of -50% or lower; inconclusive = between -30% and -50%; inactive = -30% or higher; note: value at the top dose of about 77 µM
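Controls without substrate or without enzyme flank wells where PI5P4Kalpha converts substrate using 5 microM ATP (final). Incubation lasts 60 minutes at room temperature; ADP formed is read by ADP-Glo luminescence.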
WRN inhibitor – qHTS for Inhibitors of WRN Helicase | WRN helicase unwinding, fluorescent forked duplex, kinetic | 360,000 compounds, 0.46% hits | Potency, µM (series often up to 114 µM), usual class: inhibitors | Bifunctional 3'-5' exonuclease/ATP-dependent helicase WRN (Homo sapiens), Q14191; note: nearly all actives have a fitted effect of over 55% in size
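Kinetic fluorescence helicase assay: unwinding of a quenched forked DNA duplex (100 nM final) with 2 mM ATP final raises red fluorescence (525/598 nm). Compounds sat 15 min at room temperature with 20 nM WRN beforehand.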
Pol kappa inh-1 – qHTS for Inhibitors of Polymerase Kappa; DNA polymerase kappa (Homo sapiens), Q9UBT6; purified Pol kappa, fluorescent DNA synthesis assay, 10 min; Potency, µM (series often up to 107 µM), hits mostly inhibitors; 400,000 compounds, 0.53% hits; AID 588579, 2011
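Enzyme at 10 nM met test compounds for 15 min at room temperature. Substrate addition (50 nM final) began the reaction, which was monitored by fluorescence at 0 and 10 min.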
PGK validate – qHTS for inhibitors of Phosphogylcerate Kinase: Hit Validation Screen. TbPGK coupled GAPDH assay, Kinase-Glo luminescence. Potency, µM (highest dose often 57.5 µM), usual class: inhibitors. 500 compounds, 79% hits. shares compounds with Pol kappa inh-1; note: nearly all actives have a fitted effect of over 65% in size
POLI cherry-pick – qHTS for Inhibitors of Polymerase Iota: Confirmatory Assay for Cherry-picked Compounds. Pol iota primer extension, TAMRA/BHQ fluorescence. 1,500 compounds, 77% hits. shares compounds with Pol kappa inh-1. Potency, µM, hits mostly inhibitors. AID 720496, 2013
GALK confirm – Confirmation Assay for Inhibitors of Human Galactokinase (GALK); 150 compounds, 70% hits; purified GALK, Kinase-Glo ATP depletion luminescence; AID 2015, 2009; Potency, µM (top dose mostly 115 µM), most hits filed as inhibitors; shares compounds with Pol eta inh-1
GALK redox cs – Confirmatory Assay for Inhibitors of Human Galactokinase (GALK): Phenol-HRP redox assay counterscreen; 150 compounds, 40% hits; shares compounds with Pol eta inh-1; Potency, µM (highest dose often 115 µM), most hits filed as inhibitors; Phenol red-HRP H2O2 redox cycling, absorbance 600 nm; AID 2035, 2009
HEK293 tox – Secondary Assay for Inhibitors of Human Galactokinase (GALK): HEK-293 Cell Viability Assay | shares compounds with Pol eta inh-1 | HEK-293 viability, ATP luminescence (CellTiter-Glo), 24/48 h | Potency, µM (top dose mostly 46.1 µM), hits mostly inhibitors | 170 compounds, 10% hits | AID 2547, 2010
Pol kappa inh-2 – qHTS for Inhibitors of Polymerase Kappa: Confirmatory Assay for Cherry-picked Compounds; purified Pol-kappa, fluorescent strand-displacement substrate; AID 720501, 2013; shares compounds with Pol eta inh-1; Potency, µM, hits mostly inhibitors; 920 compounds, 76% hits
Pol eta inh-2 – qHTS for Inhibitors of Polymerase Eta: Confirmatory Assay for Cherry-picked Compounds; shares compounds with Pol eta inh-1; Pol eta primer extension, TAMRA/BHQ fluorescence, 10 min; Potency, µM, actives largely listed as inhibitors; 2,600 compounds, 64% hits
Each line names hits and unclear results; the compound was inactive in the other large screens (follow-up assays come after a bar, where shown). Unless noted, calls come from the whole dose curve; as a rule, active = well fitted curve in the direction sought with a large enough effect; inconclusive = small, poorly fitted or top-dose-only effect, or another doubt; inactive = no such curve, though single readings can be large; an effect the other way counts as inactive or inconclusive.

Nc1ncnc2oc(-c3ccco3)c(-c3ccco3)c12	Pol beta inh 6.3µM, Pol eta inh-1 40µM, Pol iota inh inconclusive, WRN inhibitor inconclusive, Pol kappa inh-1 25µM (no result: PI5P4Ka inh) | POLI cherry-pick 42 | Pol eta inh-2 85
Cc1c(N=Nc2c(-c3ccc([N+](=O)[O-])cc3)[nH]n(C(N)=S)c2=O)cccc1[N+](=O)[O-]	Pol eta inh-1 50µM, Pol iota inh inconclusive, PI5P4Ka inh -62, WRN inhibitor inconclusive, Pol kappa inh-1 inconclusive | POLI cherry-pick inconclusive | Pol eta inh-2 inconclusive
O=C(Nc1cccc(-c2nnc(-c3ccco3)o2)c1)c1ccccc1	none
O=C(O)CN1C(=O)/C(=C/C=C/c2ccccc2)SC1=S	Pol iota inh inconclusive
CC1(C)Cc2c(sc3c2c(=O)n(-c2cccc(Cl)c2)c(=O)n3CC(N)=O)CO1	none
Cc1ccnc(NC(=O)CCC(=O)N(CC(=O)NC2CCCCC2)Cc2cccs2)c1	none
COc1ccccc1-c1cc(C(=O)Nc2sc3c(c2C#N)CCC(C)C3)c2ccccc2n1 (stereo unspecified)	none
C=CCNC(=O)c1ccc(Cn2c(=S)[nH]c3cc4c(cc3c2=O)OCO4)cc1	Pol eta inh-1 inconclusive, Pol iota inh 20µM, WRN inhibitor inconclusive, Pol kappa inh-1 79.4µM (no result: PI5P4Ka inh) | POLI cherry-pick 67 | Pol kappa inh-2 47.4
Cc1cc(C)cc(NC(=O)Cn2c(=O)oc3cc(S(=O)(=O)N4CCCC4)ccc32)c1	Pol beta inh inconclusive (no result: Pol eta inh-1, PI5P4Ka inh, WRN inhibitor)
Cc1ccc(CNc2ccc(O)cc2)cc1	Pol beta inh inconclusive, Pol eta inh-1 28.2µM, Pol iota inh 3.55µM, PI5P4Ka inh inconclusive, WRN inhibitor inconclusive, Pol kappa inh-1 inconclusive | POLI cherry-pick inconclusive | Pol eta inh-2 inconclusive
COc1cccc(CN(C(=O)/C=C/c2ccco2)C2CCS(=O)(=O)C2)c1 (stereo unspecified)	Pol beta inh inconclusive, Pol eta inh-1 inconclusive, Pol iota inh 45µM, Pol kappa inh-1 89µM | POLI cherry-pick inconclusive | Pol eta inh-2 inconclusive
C#CCSc1nc2sc3c(c2c(=O)n1C)CCC3	Pol beta inh 28.2µM, Pol eta inh-1 20µM, Pol iota inh 25.1µM, PI5P4Ka inh inconclusive, Pol kappa inh-1 inconclusive | POLI cherry-pick 67 | Pol kappa inh-2 33.6 | Pol eta inh-2 60.1
COc1ccccc1N1C(=O)C2CC(C)=C(C)CC2C1=O (stereo unspecified)	none (no result: PI5P4Ka inh)
COc1cccc(Cn2c(=O)c(-c3cccs3)nc3cnc(N(C)C)nc32)c1	none (no result: Pol beta inh, Pol eta inh-1, Pol iota inh, PI5P4Ka inh, WRN inhibitor)
O=c1c(-c2ccccc2)[n+]([O-])c2ccccc2n1O	none
CN(Cc1ccccc1)C(=O)[C@H](Cc1ccc2ccccc2c1)NC(=O)[C@@H]1C[C@@H](O)CN1C(=O)c1cn(C)c2ccccc12	none (no result: Pol beta inh, Pol eta inh-1, Pol iota inh, PI5P4Ka inh, WRN inhibitor)
CCC1=NN2C(=N)/C(=C\c3ccc(OCc4cc(=O)n5nc(CC)sc5n4)c(OC)c3)C(=O)N=C2S1	Pol beta inh 4.5µM, Pol eta inh-1 8.9µM, Pol iota inh inconclusive, PI5P4Ka inh -71, Pol kappa inh-1 32µM | POLI cherry-pick 19 | Pol eta inh-2 17
CC(C)(CS(=O)(=O)[O-])NC(=O)CC[N+](C)(C)CCO	Pol beta inh 2µM, Pol eta inh-1 0.794µM, Pol iota inh 1.41µM, PI5P4Ka inh inconclusive, WRN inhibitor 7.94µM, Pol kappa inh-1 22.4µM | PGK validate 3.26µM | Pol eta inh-2 8.49
O=C(N/N=C/c1cn(Cc2ccccc2)c2ccccc12)c1cc(O)cc(O)c1	Pol beta inh 31.6µM, Pol eta inh-1 44.7µM, Pol iota inh inconclusive, PI5P4Ka inh inconclusive, Pol kappa inh-1 inconclusive | POLI cherry-pick 33.6 | Pol kappa inh-2 18.9 | Pol eta inh-2 30.1
COc1ccc(/C=N/Nc2nc(C(=O)O)cs2)cc1	Pol beta inh inconclusive, Pol eta inh-1 32µM, Pol iota inh 20µM, PI5P4Ka inh -63, Pol kappa inh-1 inconclusive | Pol eta inh-2 inconclusive
O=C(CCC1N=C2c3ccccc3N=C(SCc3ccc(F)cc3)N2C1=O)NCc1ccco1 (stereo unspecified)	Pol beta inh inconclusive (no result: PI5P4Ka inh)
O=C1C=C(Nc2cccc3cccnc23)c2ccccc2C1=O	Pol beta inh inconclusive, Pol eta inh-1 50.1µM, Pol iota inh 17.8µM, Pol kappa inh-1 inconclusive | POLI cherry-pick inconclusive | Pol eta inh-2 inconclusive
CCOc1nc(Nc2ccc(OC)cc2)nc(OCC)n1	Pol eta inh-1 20µM, Pol iota inh inconclusive, Pol kappa inh-1 inconclusive | POLI cherry-pick 67 | Pol eta inh-2 inconclusive
CN(C)c1ccc(/C=C/c2nc3ccccc3s2)c(Cl)c1	none (no result: Pol beta inh, Pol eta inh-1, PI5P4Ka inh, WRN inhibitor)

From PubChem BioAssay
